{
  "source": "the antibiotic and cytotoxicity screens of Wong et al. (2023)",
  "note": "The whole screen tested about 39,000 compounds, of which about 3,300 (8.5%) were called active. This excerpt belongs to a sample that is enriched for actives.",
  "data": [
    {"system": "HepG2", "experiment": "cytotoxicity call (relative viability < 0.9)", "conditions": "10 µM", "values": [
      {"smiles": "COc1ccc2c(c1)C(=O)C(=O)N2", "cytotoxicity call": "inactive"},
      {"smiles": "O=C(C[C@@H]1CC[C@H]2[C@@H](COC[C@H](O)CN2C(=O)Nc2ccc(F)cc2)O1)NCCCN1CCOCC1", "cytotoxicity call": "inactive"},
      {"smiles": "CC(C)(CO)c1cc2cc(NC(=O)C3(c4ccc5c(c4)OC(F)(F)O5)CC3)c(F)cc2n1C[C@@H](O)CO", "cytotoxicity call": "inactive"},
      {"smiles": "C[C@H](CO)N1C[C@H](C)[C@@H](CN(C)S(C)(=O)=O)Oc2ccc(NC(=O)CCC(F)(F)F)cc2CC1=O", "cytotoxicity call": "inactive"},
      {"smiles": "Cc1ccc(NC(=O)c2ccc(CN3CCN(C)CC3)cc2)cc1Nc1nccc(-c2cccnc2)n1", "cytotoxicity call": "inactive"},
      {"smiles": "C[C@@H]1CCCCO[C@H](CN(C)CC2CCCCC2)[C@H](C)CN([C@@H](C)CO)C(=O)c2cc(NC(=O)Nc3ccc(F)cc3)ccc2O1", "cytotoxicity call": "active"},
      {"smiles": "COc1ccccc1-c1cnc2c(c1)C(=O)N([C@@H](C)CO)C[C@H](C)[C@@H](CN(C)C(=O)c1ccncc1)O2", "cytotoxicity call": "inactive"},
      {"smiles": "C[C@@H]1CN([C@@H](C)CO)C(=O)c2cc(NS(=O)(=O)c3ccc(Cl)cc3)ccc2O[C@@H](C)CCCCO[C@@H]1CN(C)S(=O)(=O)c1ccccc1", "cytotoxicity call": "active"},
      {"smiles": "COC(=O)[C@@H](N)CS[C@H]1CCCCO1", "cytotoxicity call": "inactive"},
      {"smiles": "C[C@@H]1CN([C@H](C)CO)C(=O)c2cc(NC(=O)CCCCCC(=O)Nc3ccccc3N)ccc2O[C@@H]1CN(C)Cc1ccc(Oc2ccccc2)cc1", "cytotoxicity call": "active"},
      {"smiles": "C[C@H]1CN([C@@H](C)CO)C(=O)c2cc(NS(=O)(=O)c3ccccc3)ccc2O[C@@H]1CN(C)S(C)(=O)=O", "cytotoxicity call": "active"},
      {"smiles": "C[C@H]1CN([C@@H](C)CO)C(=O)Cc2cc(NS(=O)(=O)c3ccccc3)ccc2O[C@@H]1CN(C)Cc1ccc(Oc2ccccc2)cc1", "cytotoxicity call": "inactive"},
      {"smiles": "Cc1noc(C)c1NC(=O)N(C)C[C@H]1Oc2ccc(NC(=O)Nc3ccc(C(F)(F)F)cc3)cc2CC(=O)N([C@@H](C)CO)C[C@@H]1C", "cytotoxicity call": "inactive"},
      {"smiles": "C[C@H]1CN([C@@H](C)CO)C(=O)c2cc(NC(=O)Nc3ccc(F)cc3)ccc2O[C@@H]1CN(C)Cc1ccc(C(F)(F)F)cc1", "cytotoxicity call": "inactive"},
      {"smiles": "C[C@@H]1CCCCO[C@@H](CN(C)Cc2ccc3c(c2)OCO3)[C@H](C)CN([C@@H](C)CO)C(=O)c2cc(NC(=O)Nc3ccc(F)cc3)ccc2O1", "cytotoxicity call": "inactive"},
      {"smiles": "CC[C@@H](C)SSc1ncc[nH]1", "cytotoxicity call": "inactive"},
      {"smiles": "CO[C@H]1O[C@H](CO)[C@@H](OC(=O)Nc2cccc(F)c2)[C@H](OC(=O)Nc2ccccc2-c2ccccc2)[C@@H]1OC(=O)Nc1ccccc1-c1ccccc1", "cytotoxicity call": "inactive"},
      {"smiles": "[O-][NH2+][O-]", "cytotoxicity call": "inactive"},
      {"smiles": "COc1ccc(NC(=O)Nc2ccc3c(c2)C(=O)N([C@@H](C)CO)C[C@@H](C)[C@@H](CN(C)Cc2ccc(Oc4ccccc4)cc2)O3)cc1", "cytotoxicity call": "active"},
      {"smiles": "C[C@@H]1CN([C@@H](C)CO)C(=O)c2cc(NC(=O)Nc3cccc4ccccc34)ccc2O[C@@H]1CN(C)Cc1ccccc1", "cytotoxicity call": "active"},
      {"smiles": "O=C(C[C@H]1CC[C@@H]2[C@H](COC[C@H](O)CN2C(=O)Nc2cccc(F)c2)O1)NCc1ccccc1Cl", "cytotoxicity call": "inactive"},
      {"smiles": "C[C@H]1CCCCO[C@H](CN(C)C(=O)NC2CCCCC2)[C@@H](C)CN([C@@H](C)CO)C(=O)c2cc(NC(=O)c3ccncc3)ccc2O1", "cytotoxicity call": "inactive"},
      {"smiles": "COc1ccc(NC(=O)Nc2ccc3c(c2)[C@H]2C[C@H](CC(=O)NCc4ccncc4)O[C@@H](CO)[C@H]2O3)cc1", "cytotoxicity call": "inactive"},
      {"smiles": "C[C@@H]1CN([C@H](C)CO)C(=O)c2cc(N(C)C)ccc2O[C@@H](C)CCCCO[C@@H]1CN(C)S(C)(=O)=O", "cytotoxicity call": "inactive"},
      {"smiles": "C[C@@H]1CN([C@H](C)CO)C(=O)c2cc(NC(=O)NC3CCCCC3)ccc2O[C@@H](C)CCCCO[C@H]1CN(C)C(=O)Nc1ccc(F)cc1", "cytotoxicity call": "inactive"},
      {"smiles": "COc1cccc(S(=O)(=O)N(C)C[C@H]2OCc3cnnn3CCCC(=O)N([C@@H](C)CO)C[C@H]2C)c1", "cytotoxicity call": "inactive"},
      {"smiles": "C[C@@H]1CN([C@@H](C)CO)C(=O)CCCn2nncc2CO[C@@H]1CN(C)C(=O)Nc1ccccc1C(F)(F)F", "cytotoxicity call": "inactive"},
      {"smiles": "C[C@H]1CN([C@@H](C)CO)C(=O)c2c(c3ccccc3n2C)-c2ccccc2CO[C@@H]1CN(C)Cc1ccccc1C(F)(F)F", "cytotoxicity call": "inactive"},
      {"smiles": "C#CCN(O[C@@H](/C=C/[C@@H](O)Cc1ccccc1)C1CC1)[C@@H](Cc1ccc(-n2cc(COc3ccccc3/C=C(C)/C=C/C(=O)NO)nn2)cc1)C(=O)OC", "cytotoxicity call": "inactive"},
      {"smiles": "O=C(O)[C@@H]1CCCCN1", "cytotoxicity call": "inactive"},
      {"smiles": "C[C@H](CO)N1C[C@H](C)[C@@H](CN(C)Cc2ccccc2)OCc2ccccc2-c2c(n(C)c3ccccc23)C1=O", "cytotoxicity call": "active"},
      {"smiles": "CC(C)NC(=O)Nc1ccc2c(c1)C(=O)N([C@@H](C)CO)C[C@@H](C)[C@H](CN(C)C(=O)Nc1ccc(F)cc1)OCCCC[C@@H](C)O2", "cytotoxicity call": "inactive"},
      {"smiles": "O=C(C[C@H]1C[C@@H]2c3cc(NC(=O)C4CCOCC4)ccc3O[C@@H]2[C@@H](CO)O1)NCCN1CCCCC1", "cytotoxicity call": "inactive"},
      {"smiles": "COc1ccc2c(c1)OC1COc3cc(OC)c(OC)cc3C1C2=O", "note": "(stereo not given)", "cytotoxicity call": "active"},
      {"smiles": "C[C@@H]1CN([C@H](C)CO)S(=O)(=O)c2ccc(C#CC3(O)CCCC3)cc2O[C@@H]1CN(C)C(=O)Nc1ccccc1", "cytotoxicity call": "active"},
      {"smiles": "Cc1noc(C)c1S(=O)(=O)N(C)C[C@@H]1Oc2ccc(NC(=O)Cc3cn(C)c4ccccc34)cc2CC(=O)N([C@@H](C)CO)C[C@@H]1C", "cytotoxicity call": "inactive"},
      {"smiles": "C[C@@H]1CCCCO[C@H](CN(C)Cc2ccc(C(F)(F)F)cc2)[C@H](C)CN([C@H](C)CO)C(=O)c2cc(NC(=O)Cc3ccccc3)ccc2O1", "cytotoxicity call": "active"},
      {"smiles": "O=C(NC1CC1)c1n[nH]c(=O)c2ccccc12", "cytotoxicity call": "inactive"},
      {"smiles": "COc1ccc(S(=O)(=O)N(C)C[C@H]2OCCCC[C@@H](C)Oc3ccc(NC(=O)NC4CCCCC4)cc3C(=O)N([C@@H](C)CO)C[C@H]2C)cc1", "cytotoxicity call": "active"},
      {"smiles": "C[C@H]1CN([C@@H](C)CO)S(=O)(=O)c2ccc(C#CC3(O)CCCC3)cc2O[C@@H]1CN(C)C(=O)Cc1ccccc1", "cytotoxicity call": "inactive"},
      {"smiles": "COc1ccc(NC(=O)N(C)C[C@@H]2Oc3ncc(C#CCN(C)C)cc3C(=O)N([C@@H](C)CO)C[C@@H]2C)cc1", "cytotoxicity call": "inactive"},
      {"smiles": "O=C(NO)c1ccc(C(=O)N/N=C/c2cccc(B(O)O)c2)cc1", "cytotoxicity call": "inactive"},
      {"smiles": "CCCNC(=O)c1cc2c(c(-c3cccc(-c4ccc(F)cc4)c3)n1)[C@H](CCO)N([S@@](=O)C(C)(C)C)C2", "cytotoxicity call": "inactive"},
      {"smiles": "C[C@@H]1CN([C@@H](C)CO)C(=O)c2cccc(NS(=O)(=O)c3ccccc3)c2O[C@H]1CN(C)Cc1ccncc1", "cytotoxicity call": "inactive"},
      {"smiles": "COc1ccc(NC(=O)Nc2cccc3c2O[C@H](CN(C)C(=O)Nc2cccc4ccccc24)[C@@H](C)CN([C@@H](C)CO)C3=O)cc1", "cytotoxicity call": "inactive"},
      {"smiles": "COc1ccc(COC[C@]23NC(=O)N(C(=O)c4ccccc4)[C@H](c4ccccc4O2)[C@H]3CO[Si](C)(C)C(C)(C)C)cc1", "cytotoxicity call": "inactive"},
      {"smiles": "C[C@@H]1CN([C@H](C)CO)C(=O)c2cc(NC(=O)CCC(F)(F)F)ccc2O[C@@H](C)CCCCO[C@H]1CN(C)C(=O)Nc1ccc(C(F)(F)F)cc1", "cytotoxicity call": "inactive"},
      {"smiles": "COc1ccc(NC(=O)Nc2ccc3c(c2)C(=O)N([C@H](C)CO)C[C@@H](C)[C@@H](CN(C)C(=O)Nc2cccc4ccccc24)O3)cc1", "cytotoxicity call": "inactive"},
      {"smiles": "Cc1ccc(S(=O)(=O)N(C)C[C@H]2OCCCC[C@H](C)Oc3ccc(NC(=O)Nc4cccc5ccccc45)cc3C(=O)N([C@@H](C)CO)C[C@H]2C)cc1", "cytotoxicity call": "inactive"},
      {"smiles": "C[C@H](CO)N1C[C@H](C)[C@H](CN(C)Cc2ccccc2C(F)(F)F)OCc2ccccc2-c2c(n(C)c3ccccc23)C1=O", "cytotoxicity call": "inactive"},
      {"smiles": "C[C@H]1CN([C@@H](C)CO)C(=O)c2cc(NC(=O)Nc3cccc4ccccc34)ccc2O[C@@H]1CN(C)Cc1ccccc1", "cytotoxicity call": "inactive"},
      {"smiles": "C[C@@H]1CN([C@@H](C)CO)C(=O)c2cc(C3=CCCC3)cnc2O[C@H]1CN(C)S(=O)(=O)c1cn(C)cn1", "cytotoxicity call": "inactive"},
      {"smiles": "COCCCNC(=O)[C@@]1(Cc2ccccc2I)c2ccccc2C(=O)N(Cc2ccccc2OC)[C@H]1c1ccc(CO)cc1", "cytotoxicity call": "inactive"},
      {"smiles": "C[C@H]1CCCCO[C@H](CN(C)Cc2ccc(C(F)(F)F)cc2)[C@@H](C)CN([C@@H](C)CO)C(=O)c2cc(NS(=O)(=O)c3ccc(Cl)cc3)ccc2O1", "cytotoxicity call": "inactive"},
      {"smiles": "C[C@H](CO)N1C[C@H](C)[C@H](CN(C)Cc2ccc(C(F)(F)F)cc2)Oc2ccc(NC(=O)Nc3ccc4c(c3)OCO4)cc2C1=O", "cytotoxicity call": "inactive"},
      {"smiles": "N=C1CCCN1Cc1[nH]c(=O)[nH]c(=O)c1Cl", "cytotoxicity call": "inactive"},
      {"smiles": "C[C@@H]1CN([C@H](C)CO)C(=O)c2cc(NS(=O)(=O)c3cn(C)cn3)ccc2O[C@@H](C)CCCCO[C@@H]1CN(C)S(=O)(=O)c1ccc(F)cc1", "cytotoxicity call": "inactive"},
      {"smiles": "C[C@H](CO)N1C[C@H](C)[C@@H](CN(C)Cc2ccc(-c3ccccc3)cc2)Oc2ccc(NC(=O)Cc3ccccc3)cc2C1=O", "cytotoxicity call": "inactive"},
      {"smiles": "CCN1CCN(CC(=O)Nc2ccc(-c3cccc4c(=O)cc(N5CCOCC5)oc34)c3sc4ccccc4c23)CC1", "cytotoxicity call": "active"},
      {"smiles": "C[C@@H]1CN([C@@H](C)CO)C(=O)c2cc(NC(=O)Cc3ccccc3)ccc2O[C@@H](C)CCCCO[C@H]1CN(C)Cc1ccccc1", "cytotoxicity call": "inactive"},
      {"smiles": "C[C@H](CO)N1C[C@H](C)[C@H](CN(C)C(=O)Cc2ccccc2)OCCCC[C@H](C)Oc2ccc(NC(=O)Nc3cccc4ccccc34)cc2C1=O", "cytotoxicity call": "inactive"},
      {"smiles": "COc1ccc(NC(=O)N(C)C[C@H]2OCCCC[C@@H](C)Oc3ccc(NS(=O)(=O)c4c(C)noc4C)cc3C(=O)N([C@H](C)CO)C[C@@H]2C)cc1", "cytotoxicity call": "inactive"},
      {"smiles": "CC(C)CC#Cc1cnc2c(c1)C(=O)N([C@@H](C)CO)C[C@@H](C)[C@@H](CN(C)C(=O)CN1CCOCC1)O2", "cytotoxicity call": "inactive"},
      {"smiles": "C[C@@H]1CN([C@H](C)CO)C(=O)c2cc(NS(=O)(=O)c3ccc(Cl)cc3)ccc2O[C@@H]1CN(C)Cc1ccc(C(=O)Nc2ccccc2N)cc1", "cytotoxicity call": "inactive"},
      {"smiles": "Cc1c2oc3c(C)ccc(C(=O)N[C@@H]4C(=O)N[C@@H](C(C)C)C(=O)N5CCC[C@H]5C(=O)N(C)CC(=O)N(C)[C@@H](C(C)C)C(=O)O[C@@H]4C)c3nc-2c(C(=O)N[C@@H]2C(=O)N[C@@H](C(C)C)C(=O)N3CCC[C@H]3C(=O)N(C)CC(=O)N(C)[C@@H](C(C)C)C(=O)O[C@@H]2C)c(N)c1=O", "cytotoxicity call": "active"}
    ]}
  ]
}
